This is a sample that favours compounds with a hit; in the whole collection about 12% have one here.
JMJD2A Tudor: JMJD2A Tudor domain (human) inhibition; O75164; actives 4.4% (n = 390,000); Potency, µM (top dose mostly 114 µM), without a hit: at the top dose activity change, negative = inhibition, actives largely listed as inhibitors; AlphaScreen JMJD2A-Tudor / H3K4me3 peptide binding; AID 504339; further: on the % scale 0 is the no-effect control and ±100 the full control effect; nearly all actives have a fitted effect of over 50% in size
Target sequence (O75164 whole entry, looked up, the tested form may be a part): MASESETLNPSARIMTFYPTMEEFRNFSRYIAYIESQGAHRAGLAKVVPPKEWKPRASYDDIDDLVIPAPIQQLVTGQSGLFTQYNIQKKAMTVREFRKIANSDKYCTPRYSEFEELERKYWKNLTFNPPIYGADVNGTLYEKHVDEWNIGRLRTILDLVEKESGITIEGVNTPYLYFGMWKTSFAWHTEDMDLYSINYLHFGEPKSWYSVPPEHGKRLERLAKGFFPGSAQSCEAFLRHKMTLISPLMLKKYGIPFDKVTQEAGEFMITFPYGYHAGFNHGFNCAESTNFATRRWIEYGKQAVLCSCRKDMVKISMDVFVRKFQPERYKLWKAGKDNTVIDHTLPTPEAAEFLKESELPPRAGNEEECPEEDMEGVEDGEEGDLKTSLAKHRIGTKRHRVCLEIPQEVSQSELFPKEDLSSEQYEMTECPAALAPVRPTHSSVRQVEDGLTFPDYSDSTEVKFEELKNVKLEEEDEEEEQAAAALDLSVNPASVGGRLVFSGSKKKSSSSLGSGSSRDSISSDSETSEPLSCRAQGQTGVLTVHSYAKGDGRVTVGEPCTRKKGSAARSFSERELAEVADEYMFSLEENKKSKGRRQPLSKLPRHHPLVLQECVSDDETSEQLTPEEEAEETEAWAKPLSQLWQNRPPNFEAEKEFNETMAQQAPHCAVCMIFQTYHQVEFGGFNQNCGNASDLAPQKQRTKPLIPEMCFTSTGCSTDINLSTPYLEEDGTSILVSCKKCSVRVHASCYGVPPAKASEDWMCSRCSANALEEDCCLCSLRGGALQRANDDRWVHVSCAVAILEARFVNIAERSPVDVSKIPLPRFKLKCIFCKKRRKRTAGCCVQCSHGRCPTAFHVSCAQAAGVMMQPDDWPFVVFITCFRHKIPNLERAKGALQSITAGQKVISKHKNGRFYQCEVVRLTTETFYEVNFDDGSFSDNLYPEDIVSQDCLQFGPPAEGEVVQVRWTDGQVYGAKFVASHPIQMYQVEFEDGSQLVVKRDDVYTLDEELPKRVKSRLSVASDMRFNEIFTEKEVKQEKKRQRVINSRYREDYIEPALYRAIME
Sfp PPTase inh: Sfp phosphopantetheinyl transferase inhibition | Q9F4F7 | Biochemical Sfp PPTase activity, qHTS | Potency, µM, inactives show largest response in the series, negative = inhibition, most hits filed as inhibitors | actives 3.5% (n = 310,000) | AID 1490;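 further: the enzyme is Sfp with the accession as filed and its product quenches rhodamine fluorescence; 0% = enzyme reaction without inhibitor and -100% = no enzyme wells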
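Sfp 15 nM + cpd, 15 min RT; start w/ rhodamine-CoA 5 uM, BHQ-2-YbbR 12.5 uM (final); 50 mM Hepes pH 7.6, 10 mM MgCl2, 0.01% NP-40, 0.01% BSA; read 525/598 nm at 0 and 30 min.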
BAZ2B block: BAZ2B (human) inhibition; AlphaScreen BAZ2B-H3K14Ac peptide displacement; Potency, µM (series often up to 114 µM), for inactives: top-dose activity change, negative = inhibition, usual class: inhibitors; actives 4.4% (n = 360,000); AID 504333; further: on the % scale 0 is the no-effect control and ±100 the full control effect; nearly all actives have a fitted effect of over 60% in size
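AlphaScreen displacement: compounds (up to 110uM) incubated 30 min at room temperature with a preformed 50 nM BAZ2B/50 nM biotinylated H3K14Ac peptide complex in PBS pH 7.4 with Tween-20. Donor and acceptor beads at 10 ug/mL final added, 20 min light-protected before reading.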
G9a block: G9a (human) methyltransferase inhibition. G9a H3K9 monomethylation, AlphaScreen, 2 h. Potency, µM (doses to about 102 µM), for the others: at the top dose activity, negative = inhibition, most hits filed as inhibitors. actives 8.8% (n = 350,000). AID 504332; further: on the % scale 0 is the no-effect control and ±100 the full control effect; nearly all actives have a fitted effect of over 75% in size
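Chemiluminescent proximity detection of H3K9 monomethylation, read after 10 min bead incubation in the dark. Reaction: 20 nM G9a, 500 nM biotin-H3K9 peptide, 20 uM SAM cofactor, 2 h, room temperature, following 15 min enzyme-compound preincubation.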
HP1b chromo inh: inhibitors of HP1-beta chromodomain binding to methylated histone tails; actives 0.56% (n = 390,000); Potency, µM (top dose mostly 114 µM), for the others: top-dose activity change, negative = inhibition, hits mostly inhibitors; P83916; AID 540317; AlphaScreen HP1-beta / biotin-H3K9me3 peptide binding; further: nearly all actives have a fitted effect of over 70% in size
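AlphaScreen: HP1-beta (50 nM) preformed 30 min with biotin-H3(1-18)K9me3 peptide (50 nM) in PBS pH 7.4, 0.01% Tween-20. Compound added for 30 min at RT, then streptavidin donor/nickel chelate acceptor beads (10 ug/mL) for 30 min.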
L3MBTL1 inh: blocks human L3MBTL1; Q9Y468; AlphaScreen L3MBTL1–H3K9me1 peptide binding; Potency, µM (highest dose often 57.1 µM), without a hit: top-dose activity, negative = inhibition, most hits filed as inhibitors; actives 0.66% (n = 230,000); AID 485360; further: on the % scale 0 is the no-effect control and ±100 the full control effect; nearly all actives have a fitted effect of over 60% in size
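L3MBTL1 (50 nM) pre-complexed 30 min with biotinylated H3(1-15)K9me1 peptide (75 nM), then compounds added for 30 min at room temperature; AlphaScreen streptavidin donor/nickel chelate acceptor beads (10 ug/mL final) read after 30 min dark incubation.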
The depositor's hits bear a star; ? = inconclusive; / = no result shown; [ ] = remark or other dose. The call rests on the fitted dose curve; in most records, active means well fitted curve in the direction sought with a large enough effect; inconclusive means small, poorly fitted or top-dose-only effect, or another doubt; inactive means no such curve, though single readings can be large; an effect the other way counts as inactive or inconclusive. Potency means the concentration at half of the fitted maximal effect.

SMILES | JMJD2A Tudor | Sfp PPTase inh | BAZ2B block | G9a block | HP1b chromo inh | L3MBTL1 inh
S=c1[nH]nc(COc2cccc(Cl)c2)n1Cc1ccccc1 | -34% | 13% | -19% | -32%[12.7 µM] | 15% | -9%
CCN1CCN(Cc2ccc(OCc3ccccc3)cc2)CC1 | -12% | -21% | -26% | -23%[12.7 µM] | 47% | -15%[11.4 µM]
O=C1CCCC2=C1C1(CCCC1)N=C(Nc1nc3ccccc3n1Cc1ccccc1)N2 | -21% | / | / | / | / | /
CCCC(C)(C)C(=O)Nc1ccc(Cl)cc1 | / | -5% | / | / | / | /
C[N+]1(C)CCc2cc3c(cc2[C@@H]1[C@@H]1C(=O)Oc2c1ccc1c2OCO1)OCO3 | / | 18% | / | / | / | /
COc1ccc(NC(=S)NC(=O)c2cccnc2)cc1 | -23% | -2% | 3% | 14% | 11% | 4%
Cc1ccc(N2CCN(CCCN3C(=O)C4CCCN4C3=O)CC2)cc1 (centres undefined) | -21% | -28% | ? | 8.9µM* | 24% | 5%
COc1cc(OC)c(OC)cc1/C=N/NC(=O)c1cccc(S(=O)(=O)N2CCOCC2)c1 | -25% | 6% | -27% | ? | 16% | -6%
CC(=O)c1ccc(N2CCN(S(=O)(=O)c3ccc4c(c3)NC(=O)CC(=O)N4)CC2)cc1 | 16µM* | 23% | -23% | 24% | -6% | /
COc1ccccc1NC(=O)C(=O)NNS(=O)(=O)c1ccc2ccccc2c1 | -7% | 6% | ? | 13% | 37% | /
CC1CCc2c(sc(NC(=O)CCC(=O)O)c2C(=O)NC2CC2)C1 (centres undefined) | ? | 8.9µM* | -36% | 8.9µM* | ? | /
CCc1nc2ccc(C(=O)N(C)CC(=O)Nc3ccc(Cl)c(C(F)(F)F)c3)cc2nc1CC | -21% | / | ? | 0%[0.501 µM] | 16% | -12%
COc1ccc(CNC(=O)Cn2cc(C(F)(F)F)ccc2=O)cc1 | -11% | -8% | 12% | 50µM* | 16% | -3%
CCSc1cc(N2CCCC2)nc(-c2ccc(Cl)cc2)n1 | 17% | / | 8% | -10%[0.501 µM] | 199% | -8%
COc1ccccc1N1CCN(c2ncnc3c2cnn3-c2cc(Cl)ccc2C)CC1 | -17% | / | -17% | -26%[59 µM] | 15% | /
COCCCn1[nH]c2c3c(ccc2c1=O)C(=O)c1ccccc1C3=O | -32% | -18% | ? | 7.1µM* | -18% | /
C/C(=N\Nc1ccc(Cl)cc1)c1ccccn1 | ? | 0% | ? | 3.5µM* | -7% | /
O=C(CCS(=O)(=O)c1ccc(Cl)cc1)Nc1ccccc1Br | -6% | 7% | -1% | 16% | -5% | /
CCOc1nc2cccc(C(=O)OC(C)OC(=O)OC3CCCCC3)c2n1Cc1ccc(-c2ccccc2-c2nn[nH]n2)cc1 (centres undefined) | / | -33% | / | -6%[2.33 µM] | / | /
CC(C)c1ccc(OCC(O)CN2CCCC2)cc1 (centres undefined) | -9% | 3% | -10% | -3%[59 µM] | 41% | -5%
CC1=C(C(=O)N2CCOCC2)C(c2ccc(O)cc2)NC(=S)N1 (centres undefined) | -10% | ? | 0% | ? | 31% | -3%
Cc1ccc(NS(=O)(=O)c2cc(C(=O)N3CCN(CCO)CC3)ccc2C)cc1 | 79µM* | / | 50µM* | 2µM* | -27% | 1%
COc1ccc(C(=O)NC(=S)NNC(=O)c2ccc(NC(=O)C(C)C)cc2)cc1 | ? | 1% | 3% | 4.5µM* | -28% | 8%
Cc1nc2nc(SCC(=O)NCCCN3CCCCCC3)nn2c(C)c1Cc1ccccc1Cl | ? | -15% | -29% | 79µM* | 17% | /
CCOC(=O)c1ccc(N2C(=O)c3n[nH]c(C)c3C2c2ccccc2OC)cc1 (centres undefined) | -34% | / | / | ? | -4% | /
SMILES | JMJD2A Tudor | Sfp PPTase inh | BAZ2B block | G9a block | HP1b chromo inh | L3MBTL1 inh
Cc1nc2ccc(N=NC3=C(O)CCCC3=O)cc2s1 | ? | 7% | -34%[57.1 µM] | 40µM* | 30% | -8%
Cc1ccc2[nH]c(=O)c(CNC(C)(C)C)cc2c1 | 0% | 5.6µM* | -28% | ? | 14% | 2%
CN(Cc1ccccc1)C(=O)C1CCN(S(=O)(=O)c2cccc3nsnc23)CC1 | 14µM* | 14% | -21% | 0%[59 µM] | 1% | /
COc1ccccc1C(=O)Nc1ncc2c(n1)CC(c1ccco1)CC2=O (centres undefined) | -30% | -26% | 50µM* | 50µM* | 8% | ?
COc1cc(NC(=O)CN2CCN(c3ccccn3)CC2)cc(OC)c1OC | 0% | 13% | 4% | 45µM* | 2% | /
O=C(OCCN1CCOCC1)c1ccc(OCCN2CCOCC2)cc1 | ? | 1% | -37% | 50µM* | 16% | /
Cc1nc(CS(=O)(=O)c2ccccc2)cc(Sc2ccc(Cl)cc2Cl)n1 | -6% | 0% | 5% | 36%[59 µM] | 33% | 5%
Fc1ccccc1N1CCN(CCCc2ccccc2)CC1 | 22µM* | -16% | ? | 35µM* | ? | -3%
CCC1(CC)NC(=O)N(CC(=O)N2N=C(c3ccc(Cl)cc3)CC2c2ccco2)C1=O (centres undefined) | ? | -12% | ? | 56µM* | -15% | -16%
C/C(=N\NC(=O)c1nnn(-c2nonc2N)c1CN1CCCCCC1)c1ccc(Br)cc1 | -7% | 4% | -2% | 50µM* | 44% | /
NCCCC[C@@H]1NC(=O)c2cc([N+](=O)[O-])cc(I)c2SC[C@@H](C(N)=O)NC(=O)[C@H](CCC(N)=O)NC1=O | ? | 9% | ? | 8.9µM* | 27% | 5%
CCn1cc(CN2CCc3c([nH]c4ccccc34)C2c2cccc(OC)c2)c(C)n1 (centres undefined) | ? | 0% | 79µM* | / | -21% | -20%
CCOC(=O)c1cc(-c2ccccc2)sc1NC(=O)c1ccc(OC)c(OC)c1 | ? | 32µM* | 9% | 3.5µM* | ? | 3%
Cc1ccc(NC(=O)CCC(=O)c2ccc(Cl)s2)nc1 | -30% | / | 56µM* | 23%[12.7 µM] | 17% | -7%
CC1CCc2c(sc(NC(=O)COC(=O)c3ccc(O)cc3)c2C#N)C1 (centres undefined) | ? | ? | -32% | 40µM* | -4% | -21%
Cc1ccsc1/C=N/N1CCN(c2ccccn2)CC1 | 63µM* | 15% | 40µM* | 50µM* | -35% | -6%
Nc1nnc(SCC(=O)Nc2cccc(F)c2)s1 | 7% | / | -8% | 5%[59 µM] | 58% | /
N#Cc1cccc(NC(=O)CNc2cccc(S(=O)(=O)N3CCCC3)c2)c1 | -22% | / | 3% | -33% | 62% | 10%
COc1ccc(C(=S)N2CCN(c3cccc(Cl)c3)CC2)c(OC)c1 | ? | 18µM* | ? | 10µM* | ? | -19%
COc1ccc(OC)c(/C=C2\SC(N3CCCC(C)C3)=NC2=O)c1 (centres undefined) | 8% | ? | -4% | 28µM* | 46% | /
CCN1CCN(c2ccc(S(=O)(=O)N3CCCCC3)cc2NC(=O)Cc2ccccc2)CC1 | ? | / | -8% | 6.3µM* | -8% | -1%
CCn1c(SCC(N)=O)nnc1-c1ccco1 | -7% | 6% | 10% | 9% | 12% | 1%
Cc1ccc(S(=O)(=O)NN2C(=O)/C(=C/c3ccc(F)cc3)SC2=S)cc1 | -19% | 6% | -27% | -8% | 12% | -1%

Source: PubChem BioAssay
